# Results from PubChem BioAssay.
# The source made the active and inactive calls.
# Key:
# [1] = system: Plasmodium falciparum Sir2 (PF13_0152, Sir2A); assay: pfSir2 binders on small-molecule microarrays, primary screen, biochemical, small-molecule microarray, 635 nm fluorescence (AID 1098); conditions: small-molecule microarray binding, fluorescence 635 nm; higher = more signal;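 also: score merges spot fluorescence intensity with its signal-to-noise ratio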
# [2] = small-molecule microarray binders of probe aDKK1, primary screen, biochemical, biotinylated probe, 635/667 nm fluorescence (AID 1099); conditions: higher = more signal;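 also: score merges 667nm spot fluorescence with signal to noise across triplicate slides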
# [3] = small-molecule microarray binders of probe aCHRDL2, primary screen, biochemical, biotinylated probe, 635/667 nm fluorescence (AID 1100); conditions: higher = more signal
# [4] = splicing luciferase reporter signal modulators, primary screen, spliceosome inhibition project, cell-based, HEK293, splice +/- reporter (AID 1101); conditions: luminescence, 24 h, higher = more signal, called active from +8 up or from −8 down;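 also: HEK293 cells carrying a splicing-competent luciferase reporter gene; test concentration not given here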
# [5] = target: Fibroblast growth factor 10 (Homo sapiens) (UniProt O15520); assay: FGF10 binders on small-molecule microarrays, primary screen, biochemical, small-molecule microarray, 635 nm fluorescence (AID 1102); conditions: FGF10 binding, fluorescence 635 nm, higher = more signal
# [6] = system: glycogen synthase kinase-3 (GSK3A per assay name; protocol says GSK3B); assay: GSK3 binders on small-molecule microarrays, primary screen, biochemical, small-molecule microarray, 635 nm fluorescence, GSK3A (AID 1103); conditions: small-molecule microarray binding, fluorescence 635 nm; higher = more signal; also: the record names both GSK3A and GSK3B
# [7] = target: Epidermal growth factor receptor (Homo sapiens) (UniProt P00533); assay: EGFR binders on small-molecule microarrays, primary screen, biochemical, small-molecule microarray, 635 nm fluorescence (AID 1104); conditions: EGFR binding, higher = more signal;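 also: score merges 667 nm emission intensity with spot signal to noise over triplicate slides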
# [8] = target: Follistatin-related protein 3 (Homo sapiens) (UniProt O95633); assay: FSTL3 binders on small-molecule microarrays, primary screen, biochemical, small-molecule microarray, 635 nm fluorescence (AID 1105); conditions: FSTL3 binding, higher = more signal;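 also: score merges emission near 667 nm and signal to noise per printed spot across three slides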
# [9] = target: Dickkopf-related protein 1 (Homo sapiens) (UniProt O94907); assay: DKK1 binders on small-molecule microarrays, primary screen, biochemical, small-molecule microarray, 635 nm fluorescence scan (AID 1106); conditions: DKK1 binding, higher = more signal;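 also: score merges emission near 667 nm with signal to noise over three replicate slides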
# [10] = system: Inhibin beta A chain (activin A); assay: INHBA (activin A) binders on microarrays, primary screen, biochemical, small-molecule microarray, 635 nm fluorescence scan (AID 1107); conditions: small-molecule microarray binding, higher = more signal;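 also: mouse activin A protein probed at 4.33 µg/mL on printed slides; score merges bound-protein fluorescence near 667 nm with spot signal-to-noise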
# [11] = system: Human papillomavirus type 1a protein E7 (residues 44-93); assay: HPV1a E7 fragment binders on microarrays, primary screen, biochemical, small-molecule microarray, residues 44-93, 635 nm fluorescence (AID 1108); conditions: small-molecule microarray binding, fluorescence 635 nm; higher = more signal;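 also: E7 fragment applied at 1 µg/mL in TBST for 1 h at 4 C; score combines spot fluorescence with its signal to noise ratio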
# [12] = modulators of HCV replicon luciferase signal, primary screen, HCV replication inhibitor project, Huh7 cells, luciferase reporter (AID 1109); conditions: 48 h, higher = more signal;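 also: huh7 hepatoma cells harbouring a luciferase neomycin HCV replicon reporter; luciferase luminescence as measure of HCV replicon replication; test concentration not given here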
# [13] = target: Left-right determination factor 2 (Homo sapiens) (UniProt O00292); assay: LEFTY2 binders on small-molecule microarrays, primary screen, biochemical, small-molecule microarray, 635 nm fluorescence scan (AID 1110); conditions: LEFTY2 binding, higher = more signal
# [14] = target: Calmodulin-1 (Homo sapiens) (UniProt P0DP23); assay: CALM1 binders on microarrays, EGTA buffer, profiling panel, biochemical, small-molecule microarray, Cy5-labelled CALM1 (AID 1111); conditions: Cy5-CALM1 binding fluorescence, higher = more signal;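 also: labelled calmodulin applied in Tris saline Tween buffer holding calcium plus EGTA and DTT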
# [15] = target: Calmodulin-1 (Homo sapiens) (UniProt P0DP23); assay: calcium-bound CALM1 binders on microarrays, profiling panel, artefact control for SMM control-protein annotation, biochemical, small-molecule microarray, Cy5-labelled CALM1, plus calcium (AID 1112); conditions: Cy5-CALM1 binding fluorescence, higher = more signal;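 also: score merges spot fluorescence with signal to noise from triplicate slides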
# [16] = small-molecule microarray binders of probe aWnt5a, primary screen, biochemical, biotinylated probe, 635/667 nm fluorescence (AID 1113); conditions: higher = more signal;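 also: score merges 667 nm fluorescence intensity with signal-to-noise per printed feature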
# [17] = small-molecule microarray binders of probe aShh, primary screen, biochemical, biotinylated probe, 635/667 nm fluorescence (AID 1114); conditions: higher = more signal;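 also: probe is biotin-labelled aShh protein from a stem cell growth factor screen; measures binding of labelled protein to compounds printed on the slide; score merges feature fluorescence at 667 nm with signal-to-noise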
# [18] = small-molecule microarray binders of probe aNog, primary screen, biochemical, biotinylated probe, 635/667 nm fluorescence (AID 1115); conditions: higher = more signal;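 also: probe is biotinylated aNog protein used at 0.15 µg/mL for 1 h at 4 C; z-score combines 667 nm fluorescence of each spot with its signal to noise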
# [19] = target: Torsin-1A-interacting protein 1 (Homo sapiens) (UniProt Q5JTV8); assay: LAP1 binders from COS7 cell lysate, primary screen, small-molecule microarray, 635/667 nm fluorescence (AID 1116); conditions: COS7-hLAP1 lysate binding, 635 nm fluorescence, higher = more signal
# [20] = target: Alpha-bungarotoxin (Bungarus multicinctus) (UniProt P60615); assay: alpha-bungarotoxin binders on microarray, profiling panel, artefact control for SMM control protein annotation, biochemical, small-molecule microarray, Alexa647 label, 635/667 nm fluorescence (AID 1117); conditions: alpha-BTX-A647 binding fluorescence, higher = more signal
# Alpha-bungarotoxin (Bungarus multicinctus), sequence (P60615 whole entry, looked up): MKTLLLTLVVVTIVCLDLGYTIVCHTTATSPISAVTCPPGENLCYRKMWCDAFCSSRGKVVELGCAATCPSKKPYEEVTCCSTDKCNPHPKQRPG
# Follistatin-related protein 3 (Homo sapiens), sequence (O95633 whole entry, looked up): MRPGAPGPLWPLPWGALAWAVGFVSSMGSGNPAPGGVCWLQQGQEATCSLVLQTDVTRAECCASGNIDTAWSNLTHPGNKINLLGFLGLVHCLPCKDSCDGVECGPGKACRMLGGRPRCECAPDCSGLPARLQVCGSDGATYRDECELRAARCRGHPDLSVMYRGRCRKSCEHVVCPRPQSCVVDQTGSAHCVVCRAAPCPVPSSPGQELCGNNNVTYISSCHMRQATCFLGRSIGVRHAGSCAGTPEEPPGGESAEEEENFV
# Torsin-1A-interacting protein 1 (Homo sapiens), sequence (Q5JTV8 whole entry, looked up): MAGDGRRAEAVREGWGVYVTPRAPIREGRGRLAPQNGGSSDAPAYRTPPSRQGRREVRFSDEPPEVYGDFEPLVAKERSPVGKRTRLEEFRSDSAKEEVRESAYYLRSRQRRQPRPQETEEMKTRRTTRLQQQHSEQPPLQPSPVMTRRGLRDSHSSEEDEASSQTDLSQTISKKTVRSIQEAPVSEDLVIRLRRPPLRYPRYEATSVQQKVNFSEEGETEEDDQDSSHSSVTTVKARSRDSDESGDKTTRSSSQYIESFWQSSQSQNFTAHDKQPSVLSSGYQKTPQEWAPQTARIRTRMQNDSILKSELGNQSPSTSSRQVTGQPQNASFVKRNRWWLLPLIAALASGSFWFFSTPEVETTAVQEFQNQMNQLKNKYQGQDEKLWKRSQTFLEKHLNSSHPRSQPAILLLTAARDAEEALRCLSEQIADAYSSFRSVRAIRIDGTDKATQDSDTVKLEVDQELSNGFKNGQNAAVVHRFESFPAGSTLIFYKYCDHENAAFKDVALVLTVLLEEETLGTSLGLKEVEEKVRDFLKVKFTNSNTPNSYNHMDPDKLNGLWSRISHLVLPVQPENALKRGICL
# Epidermal growth factor receptor (Homo sapiens), sequence (P00533 whole entry, looked up): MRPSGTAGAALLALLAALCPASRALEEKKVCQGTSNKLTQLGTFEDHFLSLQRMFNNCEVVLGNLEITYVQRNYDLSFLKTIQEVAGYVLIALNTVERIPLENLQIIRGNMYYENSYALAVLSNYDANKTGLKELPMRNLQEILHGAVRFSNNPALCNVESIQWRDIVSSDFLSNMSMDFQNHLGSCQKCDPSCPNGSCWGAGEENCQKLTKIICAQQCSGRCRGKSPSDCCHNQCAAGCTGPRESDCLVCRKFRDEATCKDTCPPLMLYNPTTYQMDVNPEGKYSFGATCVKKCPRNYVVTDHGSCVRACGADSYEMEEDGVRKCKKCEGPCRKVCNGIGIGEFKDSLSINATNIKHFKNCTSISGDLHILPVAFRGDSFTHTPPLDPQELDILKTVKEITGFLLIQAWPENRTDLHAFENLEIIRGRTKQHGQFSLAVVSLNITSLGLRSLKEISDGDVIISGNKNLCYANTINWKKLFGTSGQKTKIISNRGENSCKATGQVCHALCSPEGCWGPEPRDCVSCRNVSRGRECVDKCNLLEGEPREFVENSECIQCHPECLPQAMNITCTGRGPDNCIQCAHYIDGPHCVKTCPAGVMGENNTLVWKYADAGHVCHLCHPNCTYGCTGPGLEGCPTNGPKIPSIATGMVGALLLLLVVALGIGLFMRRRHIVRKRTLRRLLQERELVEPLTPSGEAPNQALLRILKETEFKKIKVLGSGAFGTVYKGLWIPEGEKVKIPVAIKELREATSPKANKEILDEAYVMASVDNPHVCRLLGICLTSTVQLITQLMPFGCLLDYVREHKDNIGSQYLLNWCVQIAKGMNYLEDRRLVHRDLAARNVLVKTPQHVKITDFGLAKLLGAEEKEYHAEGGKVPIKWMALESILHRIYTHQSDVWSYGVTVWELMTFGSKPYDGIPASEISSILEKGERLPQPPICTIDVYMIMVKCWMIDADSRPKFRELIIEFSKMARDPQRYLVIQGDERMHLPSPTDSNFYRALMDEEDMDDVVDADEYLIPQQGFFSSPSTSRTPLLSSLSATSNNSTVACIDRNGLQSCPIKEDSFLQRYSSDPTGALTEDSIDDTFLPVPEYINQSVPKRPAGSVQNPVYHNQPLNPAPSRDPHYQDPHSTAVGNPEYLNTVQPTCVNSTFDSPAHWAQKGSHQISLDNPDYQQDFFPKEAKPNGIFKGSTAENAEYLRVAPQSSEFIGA
# Dickkopf-related protein 1 (Homo sapiens), sequence (O94907 whole entry, looked up): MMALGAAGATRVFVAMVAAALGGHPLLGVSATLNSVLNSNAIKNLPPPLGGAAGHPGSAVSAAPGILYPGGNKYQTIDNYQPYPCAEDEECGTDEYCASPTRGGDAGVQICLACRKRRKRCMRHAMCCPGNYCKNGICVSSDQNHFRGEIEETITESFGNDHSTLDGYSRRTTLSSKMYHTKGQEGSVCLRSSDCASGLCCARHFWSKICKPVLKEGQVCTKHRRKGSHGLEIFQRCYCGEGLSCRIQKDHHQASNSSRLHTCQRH
# Left-right determination factor 2 (Homo sapiens), sequence (O00292 whole entry, looked up): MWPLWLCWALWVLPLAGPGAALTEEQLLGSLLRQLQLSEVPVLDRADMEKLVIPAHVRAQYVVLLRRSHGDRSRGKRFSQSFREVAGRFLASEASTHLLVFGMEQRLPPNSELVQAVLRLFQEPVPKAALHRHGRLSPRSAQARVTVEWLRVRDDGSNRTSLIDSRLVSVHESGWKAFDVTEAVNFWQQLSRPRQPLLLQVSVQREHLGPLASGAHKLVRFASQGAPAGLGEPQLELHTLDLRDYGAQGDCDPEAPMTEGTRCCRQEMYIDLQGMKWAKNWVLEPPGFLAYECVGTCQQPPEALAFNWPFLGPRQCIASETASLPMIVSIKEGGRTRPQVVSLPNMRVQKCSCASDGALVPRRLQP
# Fibroblast growth factor 10 (Homo sapiens), sequence (O15520 whole entry, looked up): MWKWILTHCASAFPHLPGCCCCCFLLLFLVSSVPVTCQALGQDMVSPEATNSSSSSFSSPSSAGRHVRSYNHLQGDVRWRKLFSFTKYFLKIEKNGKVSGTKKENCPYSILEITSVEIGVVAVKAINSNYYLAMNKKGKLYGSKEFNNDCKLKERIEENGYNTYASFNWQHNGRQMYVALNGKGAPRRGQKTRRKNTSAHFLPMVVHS
SMILES,composite z-score [1],composite z-score [2],composite z-score [3],z-score [4],composite z-score [5],composite z-score [6],composite z-score [7],composite z-score [8],composite z-score [9],composite z-score [10],composite z-score [11],z-score [12],composite z-score [13],composite z-score [14],composite z-score [15],composite z-score [16],composite z-score [17],composite z-score [18],composite z-score [19],composite z-score [20]
CCOC(=O)C1=CC[C@@H](c2ccccc2)N(S(=O)(=O)C[Si](C)(C)C)[C@H]1c1ccccc1,1.09,0.319,-0.0475,-1.02 (inactive),0.78,0.651,0.461,1.37,0.405,0.193,1.38,-0.61,0.618,1.36,0.391,0.105,-0.2,0.509,1.02,1.02
COCC(=C=CC[C@@H](O)c1ccc(OCCO)cc1)C[C@@H](O)COCc1ccccc1,0.804,-0.0148,0.548,-1.83 (inactive),1.52,0.611,0.158,0.939,-0.0983,1.42,1.39,-1.08,1,0.0268,0.473,0.0559,0.0611,0.629,0.319,0.0353
CCCCC(=C=CC[C@@H](O)c1ccc(OCCO)cc1)C[C@@H](O)c1ccccn1,0.381,-0.0087,-0.162,0.0171 (inactive),0.279,0.382,-0.123,0.588,0.414,0.981,-0.0715,-1.49,0.288,0.421,0.0751,-0.0685,0.0611,0.157,0.642,0.0829
C=CCC(OC(C)=O)[C@@H]1[C@@H](N(Cc2cccc3ccccc23)C(=O)c2ccc(-c3ccccc3)cc2)c2cc(OCCCO)ccc2N1C(=O)c1ccc2ccccc2n1 (stereo not given in full),0.0273,0.052,0.265,-0.395 (inactive),0.186,0.159,-0.0618,0.389,0.19,1.31,0.237,0.15,0.258,0.249,0.979,-0.0685,0.158,-0.278,0.529,-0.0098
COc1ccc([Si](C)(C)[C@H]2[C@H](CCn3cc([C@H](O)c4ccccc4)nn3)O[C@@]3(C(=O)N(c4ccccc4)c4ccccc43)[C@@H]2C)cc1,0.459,-0.125,0.0759,-0.299 (inactive),0.355,-0.44,-0.166,0.34,-0.0331,-0.168,0.323,-2.91,-0.202,-0.0353,0.82,-0.1,-0.2,-0.143,-0.179,0.0509
